In PubChem BioAssay (NCATS):
Inconclusive results are not listed. Calls of active or inactive are those of the source. The call rests on the fitted dose curve; in most records, active means well fitted curve in the direction sought with a large enough effect; inconclusive means small, poorly fitted or top-dose-only effect, or another doubt; inactive means no such curve, though single readings can be large; an effect the other way counts as inactive or inconclusive.

How the values were obtained:
[1] = Quantitative High-Throughput drug screen in 47 multiple myeloma cell lines against the NCATS MIPE library collection: KMS26_JCRB cell viability assay (AID 1918975); further: nearly all actives have a fitted effect of over 45% in size
Procedure, shortened: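 Steps: seed 500 cells per well; pin-transfer MIPE 4.0 library; incubate 48 h at 37C, 5% CO2, humidified; add CellTiter-Glo, 5 min room temperature; read luminescence.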

[2] = Quantitative High-Throughput drug screen in 47 multiple myeloma cell lines against the NCATS MIPE library collection: MMM1_PLB cell viability assay (AID 1918976); further: nearly all actives have a fitted effect of over 35% in size
Procedure, shortened: (§1)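 Myeloma cells (500/well) treated with MIPE 4.0 compounds for 48 h at 37 °C, 5% CO2. Viability read as ATP via CellTiter-Glo luminescence after 5 min at RT; DMSO-only wells = 100%, media-only = 0% viability.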

[3] = Quantitative High-Throughput drug screen in 47 multiple myeloma cell lines against the NCATS MIPE library collection: NCIH929_DSMZ cell viability assay (AID 1918978); further: nearly all actives have a fitted effect of over 35% in size
Procedure, shortened: as §1

[4] = Quantitative High-Throughput drug screen in 47 multiple myeloma cell lines against the NCATS MIPE library collection: OCIMY1_PLB cell viability assay (AID 1918979); further: nearly all actives have a fitted effect of over 35% in size
Procedure, shortened: as §1

[5] = Quantitative High-Throughput drug screen in 47 multiple myeloma cell lines against the NCATS MIPE library collection: MM1S_ATCC cell viability assay (AID 1918980); further: nearly all actives have a fitted effect of over 45% in size
Procedure, shortened: as §1

[6] = Quantitative High-Throughput drug screen in 47 multiple myeloma cell lines against the NCATS MIPE library collection: MM1R_ATCC cell viability assay (AID 1918981); further: nearly all actives have a fitted effect of over 35% in size
Procedure, shortened: as §1

[7] = Quantitative High-Throughput drug screen in 47 multiple myeloma cell lines against the NCATS MIPE library collection: LP1_DSMZ cell viability assay (AID 1918982); further: nearly all actives have a fitted effect of over 35% in size
Procedure, shortened: as §1

[8] = Quantitative High-Throughput drug screen in 47 multiple myeloma cell lines against the NCATS MIPE library collection: KMS28PE_JCRB cell viability assay (AID 1918983); further: nearly all actives have a fitted effect of over 35% in size
Procedure, shortened: as §1

[9] = Quantitative High-Throughput drug screen in 47 multiple myeloma cell lines against the NCATS MIPE library collection: L363_DSMZ cell viability assay (AID 1918984); further: nearly all actives have a fitted effect of over 40% in size
Procedure, shortened: as §1

[10] = Quantitative High-Throughput drug screen in 47 multiple myeloma cell lines against the NCATS MIPE library collection: OCIMY5_PLB cell viability assay (AID 1918988); further: nearly all actives have a fitted effect of over 65% in size
Procedure, shortened: as §1

[11] = Quantitative High-Throughput drug screen in 47 multiple myeloma cell lines against the NCATS MIPE library collection: OPM1_PLB cell viability assay (AID 1918989); further: nearly all actives have a fitted effect of over 40% in size
Procedure, shortened: as §1

[12] = Quantitative High-Throughput drug screen in 47 multiple myeloma cell lines against the NCATS MIPE library collection: SKMM1_PLB cell viability assay (AID 1919863); details: SKMM1 myeloma viability, CellTiter-Glo ATP, 48 h; viability: hits give low values; further: nearly all actives have a fitted effect of over 35% in size
Procedure, shortened: as §1

[13] = Quantitative High-Throughput drug screen in 47 multiple myeloma cell lines against the NCATS MIPE library collection: U266_ATCC cell viability assay (AID 1919864); further: nearly all actives have a fitted effect of over 35% in size
Procedure, shortened: as §1

[14] = Quantitative High-Throughput drug screen in 47 multiple myeloma cell lines against the NCATS MIPE library collection: XG6_PLB cell viability assay (AID 1919865); further: nearly all actives have a fitted effect of over 40% in size
Procedure, shortened: as §1

[15] = Quantitative High-Throughput drug screen in 47 multiple myeloma cell lines against the NCATS MIPE library collection: XG1_PLB cell viability assay (AID 1919866); further: nearly all actives have a fitted effect of over 35% in size
Procedure, shortened: as §1

[16] = Quantitative High-Throughput drug screen in 47 multiple myeloma cell lines against the NCATS MIPE library collection: VP6_DJ cell viability assay (AID 1919867); further: nearly all actives have a fitted effect of over 40% in size
Procedure, shortened: as §1

[17] = Quantitative High-Throughput drug screen in 47 multiple myeloma cell lines against the NCATS MIPE library collection: UTMC2_PLB cell viability assay (AID 1919868); details: CellTiter-Glo ATP luminescence, 48 h; viability (% of DMSO control): at 45.8 µM (top of the series); further: nearly all actives have a fitted effect of over 55% in size
Procedure, shortened: as §1

[18] = Quantitative High-Throughput drug screen in 47 multiple myeloma cell lines against the NCATS MIPE library collection: MOLP8_DSMZ cell viability assay (AID 1918977); further: nearly all actives have a fitted effect of over 45% in size
Procedure, shortened: as §1

[19] = Quantitative High-Throughput drug screen in 47 multiple myeloma cell lines against the NCATS MIPE library collection: KMS34_JCRB cell viability assay (AID 1918985); further: nearly all actives have a fitted effect of over 40% in size
Procedure, shortened: as §1

[20] = Quantitative High-Throughput drug screen in 47 multiple myeloma cell lines against the NCATS MIPE library collection: OCIMY7_PLB cell viability assay (AID 1918987); further: nearly all actives have a fitted effect of over 65% in size
Procedure, shortened: as §1
Potency means the concentration at half of the fitted maximal effect.

CS(=O)(=O)c1cccc(CNc2nc(Nc3ccc4c(c3)CCC(=O)N4)ncc2C(F)(F)F)c1
active: Potency [1] 18.7 µM | Potency [2] 23.5 µM | Potency [3] 10.5 µM | Potency [4] 16.6 µM | Potency [5] 18.7 µM | Potency [6] 20.9 µM | Potency [7] 18.7 µM | Potency [8] 23.5 µM | Potency [9] 6.62 µM | Potency [10] 18.7 µM | Potency [11] 18.7 µM | Potency [12] 20.9 µM | Potency [13] 18.7 µM | Potency [14] 8.33 µM | Potency [15] 11.8 µM | Potency [16] 5.26 µM | Potency [17] 11.8 µM

COc1ccccc1-c1cccc(-c2c(O)c3cc(C#N)c(Cl)cc3[nH]c2=O)c1
active: Potency [14] 34 µM | Potency [16] 21.5 µM
inactive: Potency [1] | Potency [18] | Potency [4] | Potency [5] | Potency [6] | Potency [19] | Potency [10] | viability [12] 104% | Potency [13]

Cc1cnc(NC(=O)C2=C(O)c3ccccc3S(=O)(=O)N2C)s1
inactive: Potency [1] | Potency [18] | Potency [3] | Potency [4] | Potency [6] | Potency [7] | Potency [19] | Potency [10] | Potency [11]

C[C@@H]1CN(Cc2ccc(F)cc2)[C@@H](C)CN1C(=O)c1cc2c(C(=O)C(=O)N(C)C)cn(C)c2cc1Cl
inactive: Potency [4]
active: Potency [1] 18.7 µM | Potency [2] 23.5 µM | Potency [20] 14.8 µM | Potency [11] 29.6 µM | Potency [15] 18.7 µM | Potency [16] 14.8 µM

CC(C)C[C@H](NC(=O)[C@@H](O)[C@H](N)Cc1ccccc1)C(=O)O
active: Potency [1] 23.5 µM | Potency [2] 20.9 µM | Potency [18] 20.9 µM | Potency [3] 20.9 µM | Potency [6] 20.9 µM | Potency [7] 20.9 µM | Potency [8] 20.9 µM | Potency [10] 26.4 µM | Potency [11] 16.6 µM | Potency [12] 26.4 µM | Potency [13] 23.5 µM | Potency [14] 20.9 µM | Potency [15] 20.9 µM

COc1ccc(C2=N[C@H](c3ccc(Cl)cc3)[C@H](c3ccc(Cl)cc3)N2C(=O)N2CCNC(=O)C2)c(OC(C)C)c1
active: Potency [1] 16.6 µM | Potency [2] 4.69 µM | Potency [18] 8.33 µM | Potency [3] 5.26 µM | Potency [6] 2.35 µM | Potency [9] 0.059 µM | Potency [20] 8.33 µM | Potency [10] 18.7 µM | Potency [12] 5.9 µM | Potency [13] 20.9 µM | Potency [14] 2.64 µM
inactive: Potency [4] | Potency [7] | Potency [8]

CC1(C)SCCN(S(=O)(=O)c2ccc(OCC#CCO)cc2)[C@@H]1C(=O)NO
inactive: Potency [4] | Potency [11] | Potency [15]
active: Potency [1] 2.96 µM | Potency [2] 1.87 µM | Potency [7] 16.6 µM | Potency [10] 5.26 µM | Potency [12] 0.118 µM

COc1cccc2cc(-c3nc(C4CCC(C(=O)O)CC4)n4ncnc(N)c34)[nH]c12 (centres undefined)
active: Potency [1] 0.662 µM | Potency [2] 0.662 µM | Potency [18] 0.418 µM | Potency [3] 0.187 µM | Potency [4] 1.05 µM | Potency [6] 0.469 µM | Potency [8] 0.469 µM | Potency [10] 1.32 µM | Potency [11] 2.35 µM | Potency [12] 1.87 µM | Potency [13] 0.296 µM | Potency [14] 0.418 µM | Potency [15] 0.148 µM | Potency [16] 0.833 µM

CCOC(=O)N1CCC(=C2c3ccc(Cl)cc3CCc3cccnc32)CC1
inactive: Potency [9] | Potency [17]
active: Potency [1] 18.7 µM | Potency [2] 23.5 µM | Potency [3] 7.43 µM | Potency [5] 29.6 µM | Potency [19] 26.4 µM | Potency [10] 20.9 µM | Potency [12] 20.9 µM | Potency [13] 33.2 µM

CS(=O)(=O)c1ccc(C(=O)Nc2ccc(Cl)c(-c3ccccn3)c2)c(Cl)c1
inactive: Potency [1] | Potency [18] | Potency [6] | Potency [7] | Potency [8] | Potency [9] | Potency [19] | viability [12] 129%
active: Potency [3] 2.96 µM | Potency [11] 18.7 µM | Potency [15] 1.66 µM

OC(CCN1CCCCC1)(c1ccccc1)C1CC2C=CC1C2 (centres undefined)
inactive: Potency [1] | Potency [18] | Potency [3] | Potency [4] | Potency [7] | Potency [8] | Potency [19] | Potency [10] | Potency [11] | Potency [13] | Potency [14] | Potency [15] | Potency [16]

CC(C[N+](C)(C)C)OC(N)=O (centres undefined)
active: Potency [10] 16.6 µM
inactive: Potency [1] | Potency [18] | Potency [3] | Potency [4] | Potency [5] | Potency [6] | Potency [7] | Potency [11] | Potency [13]

Nc1cccc(S(=O)(=O)N2CCCN(S(=O)(=O)c3ccc4c(c3)OCCO4)CC2)c1
inactive: Potency [1] | Potency [18] | Potency [3] | Potency [19] | Potency [11] | viability [12] 103%
active: Potency [5] 14.8 µM | Potency [6] 11.8 µM | Potency [7] 16.6 µM | Potency [15] 7.43 µM | Potency [16] 8.33 µM

CCCC(CCC)C(=O)O
inactive: Potency [1] | Potency [18] | Potency [3] | Potency [4] | Potency [6] | Potency [7] | Potency [19] | viability [12] 126%
active: Potency [14] 26.4 µM | Potency [15] 20.9 µM | Potency [16] 18.7 µM
